Calb biofilm kill: clotrimazole potentiators killing Candida biofilms, primary screen, with clotrimazole, Alamar Blue | AID 834, 2007 | hit rate 0.14% among 85,000 | C. albicans biofilm + clotrimazole | inhibition, % at 6 µM;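 active means inhibition above 20%; inactive means inhibition below 20%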;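 further: preformed 24 hr biofilms exposed to compound for 48 hr; 0% = biofilm without compound and 100% = blank killed by clotrimazole plus chlorhexidine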
ERa coact pot: enhancers of ERα–SRC-1 coactivator binding, primary screen, biochemical, TR-FRET, ERα LBD, low estradiol; Estrogen receptor (Homo sapiens), P03372; TR-FRET ERalpha-LBD/SRC-Cy5 coactivator binding, 2 h; 100 = basal binding, no effect; coactivator binding (% of control), % at 25.6 µM; hit rate 1.3% among 86,000; AID 639, 2007; in the data active means activity above about 200%;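 further: binding measured in presence of low estradiol as agonist stimulus; 0% = peptide alone without receptor and 100% = receptor with peptide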
Target sequence (P03372 whole entry, looked up, the tested form may be a part): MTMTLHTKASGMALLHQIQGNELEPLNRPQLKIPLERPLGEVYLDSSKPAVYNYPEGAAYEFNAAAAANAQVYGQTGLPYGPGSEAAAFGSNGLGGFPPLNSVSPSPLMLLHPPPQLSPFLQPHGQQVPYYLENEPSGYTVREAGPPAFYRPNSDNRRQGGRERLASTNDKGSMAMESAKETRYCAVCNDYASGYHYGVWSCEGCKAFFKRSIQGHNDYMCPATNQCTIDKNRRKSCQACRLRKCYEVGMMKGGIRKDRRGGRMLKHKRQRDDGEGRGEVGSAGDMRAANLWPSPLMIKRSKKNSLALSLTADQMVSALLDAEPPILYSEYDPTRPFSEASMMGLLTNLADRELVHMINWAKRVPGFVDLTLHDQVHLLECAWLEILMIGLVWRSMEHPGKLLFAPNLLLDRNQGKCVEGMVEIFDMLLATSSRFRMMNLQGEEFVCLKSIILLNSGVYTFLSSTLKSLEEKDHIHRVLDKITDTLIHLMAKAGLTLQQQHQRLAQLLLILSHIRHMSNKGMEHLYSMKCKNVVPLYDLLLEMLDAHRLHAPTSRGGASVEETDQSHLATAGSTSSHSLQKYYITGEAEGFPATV
ERb coact inh: inhibitors of ERβ-SRC1 coactivator interaction, primary screen, biochemical, TR-FRET, ERβ LBD, SRC-1 peptide. TR-FRET ER-beta LBD / SRC1-Cy5 peptide binding; receptor agonist-loaded with 1 µM estradiol. AID 633, 2007. inhibition, % at 25.6 µM. hit rate 1.3% among 86,000. Estrogen receptor beta (Homo sapiens), Q92731;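 active means compounds whose percent inhibition of the receptor-coactivator binding signal exceeds about 50% in the single-dose screen, limit read from the data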;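 further: 0% = receptor plus peptide wells without compound and 100% = peptide-only wells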
cytoskel mod: modifiers of F-actin cytoskeleton organization, primary screen, imaging, HUVEC, phalloidin staining, high-content imaging; HUVEC TNFa F-actin phalloidin imaging; inhibition, % at 2 µM; hit rate 0.18% among 91,000; AID 836, 2007;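 active means inhibition above the batch mean plus 3 SD and confirmed as a hit by visual image inspection, cut at about 30% in these data, passing the limit was not always enough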
E-sel TNF inh: E-selectin induction blockers in HUVEC – imaging, immunofluorescence, high content, primary screen | HUVEC TNFa-induced E-selectin immunofluorescence | hit rate 0.71% among 120,000 | inhibition, % at 2 µM;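 active means inhibition above the batch mean plus 3 SD, and confirmed as a hit on visual image review, cut at about 43% in these data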;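 further: 0% = TNF-stimulated DMSO wells and 100% = unstimulated control wells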
ERa coact inh: ERα–SRC-1 coactivator interaction inhibitors, primary screen, biochemical, TR-FRET, ERα LBD, estradiol-bound; inhibition, % at 25.6 µM; hit rate 1.7% among 86,000; TR-FRET ER-alpha LBD / SRC-1 peptide; Estrogen receptor (Homo sapiens), P03372; in the data active means inhibition above about 50%;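 further: 0% = receptor plus peptide control and 100% = peptide only without receptor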
* hit, by the source's call; / = not tested or not shown; [ ] = dose if it differs, or a comment. This is a sample that favours compounds with a hit; in the whole collection about 2.9% have one here.

SMILES	Calb biofilm kill	ERa coact pot	ERb coact inh	cytoskel mod	E-sel TNF inh	ERa coact inh
O=C(Cc1ccc(-c2ccccc2)cc1)NCCN1CCOCC1	4.6	90.0	7.7	/	94.9*	3.5
Cc1[nH]nc(SCC(=O)N2CCCCC2)c1[N+](=O)[O-]	1.0	690.7*[fluorescence artefact?]	-3.8	/	14.9	-7.4
Cc1nc2ccc(NC(=O)C3CCN(S(=O)(=O)c4cccs4)CC3)cc2s1	8.5	111.6	-6.3	-8.1	72.5*	-0.1
COc1cc([N+](=O)[O-])ccc1NC(=S)Nc1cc(C(=O)OC(C)C)cc(C(=O)OC(C)C)c1	/	/	/	/	-10.0	/
CCOc1ccccc1NC(=O)C1CCCN(S(=O)(=O)c2cccc3cccnc23)C1 (stereo not given)	0.5	99.1	20.6	0.0	/	3.5
COc1cc(C(=S)N2CCCC2)cc(Cl)c1OCC(=O)Nc1ccc(C)cc1C	/	/	/	/	-0.9	/
N#C/C(=C\c1cccs1)C(=O)Nc1nccs1	/	/	/	/	4.3	/
Cc1cc(C(=O)N2CCc3ccccc32)c2ccccc2n1	0.9	89.7	-7.7	3.2	64.0*	-2.0
O=C(OCn1ncc(Br)c(Br)c1=O)c1ccccc1Cl	3.5	95.9	3.6	-4.3	/	-1.6
CCOc1cccc(C(=O)Nc2ccc(N3CCN(S(C)(=O)=O)CC3)cc2)c1	8.3	118.9	0.1	-7.8	/	-3.7
Cc1cccc(-n2c(O)c(C=Nc3ccc4c(c3)OCO4)c3ccccc3c2=O)n1	9.1	49.5	25.6	/	/	70.9*[fluorescence artefact?]
CN(C)S(=O)(=O)c1ccc(C(=O)Nc2ccc(Cl)cc2)cc1	6.3	112.6	64.1*[fluorescence artefact?]	1.6	2.9	-0.2
COc1ccc(C(=O)OCCNC(=O)c2c(Cl)nc3ccccn23)cc1	-4.8	86.0	16.4	-13.8	60.3*	5.6
O=c1[nH]c2cnccc2n1-c1ccccc1	8.3	116.9	11.2	3.5	7.9	-9.0
Cn1c(=O)[nH]c(=O)c2c1nc(SCCO)n2CC(O)COc1ccccc1 (stereo not given)	/	/	/	/	-8.9	/
COc1cccc(-c2nnc(NC(=O)Cc3cccs3)s2)c1	7.5	129.3	50.0	-18.1	-5.6	63.1*
O=C(O)CCN1C(=O)C2C3C=CC(C3)C2C1=O (stereo not given)	0.2	99.4	-7.8	-18.8	/	0.7
CCCCOC(=O)CCn1c(=S)oc2ccccc21	4.6	108.9	-2.1	-54.9	66.4*	-0.4
Cc1ccc(S(=O)(=O)N2CCC(C(=O)NCCc3ccccn3)CC2)cc1	/	/	/	/	9.0	/
CCCC1CCC(=C(C#N)C(N)=O)CC1 (stereo not given)	/	/	/	/	25.7	/
Cc1c(C(=O)Nc2ccc(-n3cnnn3)cc2)oc2ccccc12	10.7	199.5	64.8*[fluorescence artefact?]	-27.4	/	76.4*[fluorescence artefact?]
COc1cccc(/C=N/NC(=O)c2ccccc2N(Cc2ccccc2)S(=O)(=O)c2ccccc2)c1OC	/	/	/	12.5	-23.6	/
CN(C)S(=O)(=O)c1ccc(NC(=O)CN2CCN(C(c3ccccc3)c3ccccc3)CC2)cc1	/	/	/	6.5	-14.7	/
COc1ccc(NC(=O)Cc2ccc(-c3ccccc3)cc2)cn1	/	/	/	/	-26.8	/
N#Cc1nc(-c2ccc(OCc3ccccc3)cc2)oc1N1CCC(C(N)=O)CC1	0.4	250.4*[fluorescence artefact?]	44.5	6.2	/	59.4*[fluorescence artefact?]
SMILES	Calb biofilm kill	ERa coact pot	ERb coact inh	cytoskel mod	E-sel TNF inh	ERa coact inh
N#CC(Sc1ccccn1)c1ccc(Cl)cc1Cl (stereo not given)	/	/	/	/	-45.7	/
COc1cc(-n2c(=O)c3ccccc3n(Cc3cc(=O)n4ccccc4n3)c2=O)cc(OC)c1OC	/	/	/	/	-0.7	/
Cn1cc(CNCc2cn(C)nc2-c2ccc(C3CCCCC3)cc2)cn1	/	/	/	/	-45.9	/
COc1cccc(-n2nnc3c(=O)n(Cc4c(F)cccc4Cl)cnc32)c1	4.8	126.7	19.9	-1.3	7.8	44.1
CCOC(=O)C1=C(O)/C(=C\c2ccc(CNC(=O)C(=O)Nc3ccccc3)o2)N=C1C	1.8	37.9	71.5*	-4.4	13.1	81.2*
COc1ccc(C)cc1-n1nnnc1SCC(=O)c1ccc2c(c1)OCCO2	2.6	233.2*	24.6	-3.7	-9.1	10.2
